Experimental data: PubChem BioAssay AID1220 (Sanford-Burnham Center for Chemical Genomics, 2008)
In all, about 190,000 compounds went through this assay and about 1,300 (0.68%) were called active. Shown is part of a subset that was picked to be rich in actives. Unmarked numbers belong to inactive results. Rule as the data show it: active = inhibition above about 50%; inactive = the rest.

What follows are compounds tested against Mannose-6-phosphate isomerase (Homo sapiens) (UniProt P34949) (assay: human PMI inhibitors, high substrate, primary screen, biochemical, fluorescence intensity, high mannose 6-phosphate (AID 1220)). Conditions: recombinant PMI enzyme, coupled fluorescence intensity; at 20 µM; hits give high values.
Sequence of Mannose-6-phosphate isomerase (Homo sapiens) (P34949 whole entry, looked up): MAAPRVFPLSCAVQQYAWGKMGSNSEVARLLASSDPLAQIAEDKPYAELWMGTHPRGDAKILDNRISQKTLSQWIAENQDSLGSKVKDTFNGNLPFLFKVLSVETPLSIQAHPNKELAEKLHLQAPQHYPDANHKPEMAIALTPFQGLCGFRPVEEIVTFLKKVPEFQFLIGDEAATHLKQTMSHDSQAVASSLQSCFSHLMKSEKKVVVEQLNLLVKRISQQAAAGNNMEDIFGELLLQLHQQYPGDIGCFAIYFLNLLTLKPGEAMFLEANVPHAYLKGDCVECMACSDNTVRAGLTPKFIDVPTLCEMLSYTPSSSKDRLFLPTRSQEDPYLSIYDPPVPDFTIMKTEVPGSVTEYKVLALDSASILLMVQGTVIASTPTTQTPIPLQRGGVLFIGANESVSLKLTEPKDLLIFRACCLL

| SMILES | inhibition |
| --- | --- |
| CC1CCC(C(C)C)C(OC(=O)COC(=O)c2cc(O)ccc2N)C1 (stereo unspecified) | 59.5% (active) |
| COc1ccc(/C=N/Nc2nc(N3CCCC3)nc(N3CCCC3)n2)c(OC)c1OC | 4% |
| CC(=O)c1cc2c(cc1NC(=O)CCc1ccccc1)OCO2 | 0.5% |
| CCCCCn1c(NC(=O)c2ccco2)c(S(=O)(=O)c2ccc(C)cc2)c2nc3ccccc3nc21 | 50.2% (active) |
| S=C(Nc1ccc(Cl)cc1)Nc1cccc2cnccc12 | 12.2% |
| Oc1ccc2ccccc2c1CN1CCN(c2ccccc2)CC1 | -35.5% |
| Cc1c(O)ccc(NS(=O)(=O)c2ccccc2)c1C | 5% |
| Cc1ccccc1NC(=S)N1CCCC1 | 52.6% (active) |
| CCC(C)(C)NC(=O)c1cc(C(=O)OC)cc([N+](=O)[O-])c1 | -6.6% |
| N#CCCn1c(C2CCCCC2)nc2ccccc21 | -2.5% |
| O=C(NC1=C(Nc2ccc(F)cc2)C(=O)c2ccccc2C1=O)c1ccc(Cl)cc1 | 55.3% (active) |
| CCOC(=O)Nc1cc(OC)c(OC)cc1Cc1nccc2cc(OC)c(OC)cc12 | -1.9% |
| Clc1cccc(CN2COc3c(cc(Cl)c4cccnc34)C2)c1 | 51.8% (active) |
| CC1=CC(C)(C)Nc2ccc(C)cc21 | 40.8% |
| CCOC(=O)Cn1c2ccc(C)cc2c2nc(C)sc21 | 26.1% |
| Oc1ccc(-c2cn3c(n2)SCC3)cc1 | -10.9% |
| c1ccc(-c2cc(-c3nc4ccccc4[nH]3)c3ccccc3n2)cc1 | 12.1% |
| O=C(CCOc1ccccc1)Nc1cccc([N+](=O)[O-])c1 | -0.7% |
| O=C(NCc1ccccc1)C1=C[C@@H](c2ccc(Br)cc2)C[C@@H](OCCCCO)O1 | 60.5% (active) |
| COc1cc(NC(=O)COC(=O)C2CC2)c(C)cc1[N+](=O)[O-] | -8% |
| O=C(NCC(=O)N1CCCC1)c1cccs1 | 2% |
| CC(C)NC(=O)COc1ccccc1C#N | -4.6% |

| SMILES | inhibition |
| --- | --- |
| N#CC1=C(N)SC2(CCCCC2)SC1c1ccccc1 (stereo unspecified) | -5.5% |
| O=c1c(N2CCOCC2)nsnc1N1CCOCC1 | 53.3% (active) |
| Cc1ccsc1C(=O)NNC(=O)C1CC=CCC1C(=O)O (stereo unspecified) | -4.3% |
| CCOC(=O)c1c(/N=C/c2cc(C)ccc2O)sc2c1CCN(C)C2 | -5.7% |
| NC(=O)C1=C[C@H](c2ccc3c(c2)OCO3)C[C@H](OCc2ccc(CO)cc2)O1 | 59.9% (active) |
| COc1ccc(NC(=O)CCCN2C(=O)/C(=C\c3ccco3)SC2=S)cc1 | 13.4% |
| Cc1cccc(NCC(=O)N/N=C\c2cccc(Oc3ccccc3)c2)c1 | 12.6% |
| COc1ccc(OCC(=O)Nc2ccc3c(c2)nc2n3CCSC2)cc1 | 7.8% |
| O=C(NC(c1ccc(Cl)cc1)c1c(O)ccc2ccccc12)c1ccccc1 (stereo unspecified) | 27.6% |
| CCC(=O)Nc1ccc(N2CCN(S(C)(=O)=O)CC2)cc1 | 3.4% |
| Cc1ccc2nc(-c3ccccc3)c(CN3CCOCC3)n2c1 | -1% |
| Oc1ccc(N=Nc2c(O)ccc3ccccc23)cc1 | 20.8% |
| O=C(Nc1ccccc1)C1=C[C@@H](c2ccc(Br)cc2)C[C@@H](OCCCCO)O1 | 12.2% |
| O=C(O)CCc1c(C(=O)O)[nH]c2ccccc12 | -4.7% |
| CC(C)NS(=O)(=O)c1ccc(NC(=S)NC(=O)c2cccc([N+](=O)[O-])c2)cc1 | -2.9% |
| COc1cccc(NC(=O)c2ccncc2)c1 | 6% |
| CO[C@H]1C=CO[C@@]2(C)Oc3c(C)c(O)c4c(O)c(c5c(nc6cc(C)ccn65)c4c3C2=O)NC(=O)C(C)=CC=C[C@H](C)[C@H](O)[C@@H](C)[C@@H](O)[C@@H](C)[C@H](OC(C)=O)[C@@H]1C | 32.2% |
| CCOC(=O)C1CCN(c2cc(=O)n(-c3ccccc3Cl)c(=O)[nH]2)CC1 | -1.4% |
| Cc1ccc(-c2nnc(SCC(=O)NNC(=O)COc3ccccc3C)n2C)cc1 | 3.3% |
| CCC(=O)N1CCN(c2ccccc2NC(=O)Cc2ccccc2)CC1 | 3.5% |
| CC1(C)C(=O)N(OCc2ccccc2)C(C)(C)C(=O)N1OCc1ccccc1 | -1.9% |
| CCCN(CCC)C(=S)NC(=O)c1ccc(Cl)cc1Cl | 87.2% (active) |

| SMILES | inhibition |
| --- | --- |
| Cc1ccc2oc(=O)c(/C=C(\O)CC(C)C)nc2c1 | 10.4% |
| c1cc2c3c(cccc3c1)C(N1CCCCC1)=N2 | 58.7% (active) |
| COc1cccc(CNc2ccc(S(N)(=O)=O)cc2)c1OC | -2.8% |
| CCN(CC)c1ccc(C=Nc2cc(C)cc(C)c2)c(O)c1 | 52.8% (active) |
| COc1cc(O)c(C(C)=O)cc1OC | -17% |
| O=C(CCn1c(=O)sc2ccccc21)Nc1nccs1 | 4.8% |
| CCc1ccc(NC(=S)Nc2cccc3cnccc23)cc1 | 51.5% (active) |
| N/C(=N\OS(=O)(=O)c1ccccc1)c1ccccn1 | -4.5% |
| O=C(O)C(=O)Cc1c[nH]c2ccccc12 | -4.1% |
| Nc1ccc2oc(C3CCCCC3)nc2c1 | 64% (active) |
| COc1ccc(C2SCC(=O)N2c2c(C)n(C)n(-c3ccccc3)c2=O)cc1OC (stereo unspecified) | -1.7% |
| Cc1cc2nccc(-c3ccccn3)n2n1 | -0.9% |
| O=C(CN(C(=O)Cn1nnc(-c2ccccc2F)n1)c1cccc2c1CCCC2)NCc1ccccc1 | 28.1% |
| Cc1ccc(S(=O)(=O)c2c(N)n(CCC(C)C)c3nc4ccccc4nc23)cc1 | 1.8% |
| COc1ccc(CN2CCN(S(=O)(=O)c3ccc(NC(C)=O)cc3)CC2)cc1OC | -2.1% |
| O=C(CNc1cccc2ccccc12)c1ccc([N+](=O)[O-])cc1 | 57.5% (active) |
| CN(C)c1ccc(C=Nc2ccccc2)cc1 | -10.5% |
| CCOC(=O)CC(NS(=O)(=O)c1ccc(OC)c(C)c1)c1cccc([N+](=O)[O-])c1 (stereo unspecified) | 12.1% |
| CC12CN3CC(C)(CN(C1)C3c1ccc3ccccc3c1O)C2=O (stereo unspecified) | 53.1% (active) |
| O=C(NCc1nc2ccccc2[nH]1)C1=C[C@H](c2ccccc2)C[C@H](OCc2ccc(CO)cc2)O1 | 11% |
| O=C(O)c1ccc(CSCc2ccco2)cc1 | 4.1% |
| CSCCNC(=O)c1ccc(OC2CCN(CCc3ccccc3)CC2)cc1 | -9.3% |

| SMILES | inhibition |
| --- | --- |
| COc1ccc(N2C(=O)CC(n3c(CCCCO)nc4ccccc43)C2=O)cc1 (stereo unspecified) | -9.5% |
| O=C(CN1CCCCC1)N1c2ccccc2Oc2ccccc21 | -7.7% |
| CCOC(=O)CSc1nc(C)c2cc(C)c(C)cc2n1 | 1.6% |
| Cc1cccc(C(=O)NCCN(C)C)c1 | 3% |
| COc1ccc(NC(=S)Nc2ccccc2)cn1 | 8.5% |
| COC(=O)C1=C(C)N(Cc2ccc(C)cc2)C(=O)/C1=C\c1ccc(O)c(OC)c1 | 58.7% (active) |
| COc1ccc(NC(C)C(=O)Nc2cc(C(F)(F)F)ccc2N2CCOCC2)c(OC)c1 (stereo unspecified) | 24% |
| CCOc1ccccc1N1CSC2=C(C#N)C(c3c(OC)ccc4ccccc34)CC(=O)N2C1 (stereo unspecified) | 67.1% (active) |
| O=C(/C=C/c1ccco1)c1ccc(O)cc1 | 11.9% |
| CC(C)c1ccc(/C=N/NC(=O)c2cccc(Cl)c2)cc1 | -5.5% |
| Oc1ccc(Cl)cc1C=Nc1ccc(Br)cc1 | 8.3% |
| CCOc1ccc2nc(NC3=NCN(Cc4ccco4)CN3)nc(C)c2c1 | -0.5% |
| O=C(NNc1cc(N2CCOCC2)nc(N2CCOCC2)n1)c1ccc(Cl)c(Cl)c1 | 48.8% |
| COc1cc(C(=O)OCCNC(=O)c2ccncc2)cc(OC)c1OC | -20% |
| COc1cccc(C2CC(c3ccc(C(C)C)cc3)n3nc(N)nc3N2)c1 (stereo unspecified) | 11.2% |
| O=[N+]([O-])c1ccccc1S(=O)(=O)N1CCN(Cc2ccc3c(c2)OCO3)CC1 | -3.6% |
| Nc1nc(-c2ccco2)nc(N2CCCCC2)n1 | 2.4% |
| Cc1c(NC(=O)Oc2ccccc2)sc(=S)n1C | -4.6% |
| Cn1cccc1/C=N/NC(=O)C12CC3CC(CC(C3)C1)C2 | 2.4% |
| COCCCNC(=S)NNC(=O)c1ccc(S(=O)(=O)N2CCC(C)CC2)cc1 | -5.4% |
| CC1=CC(=O)C=C(C)C1=NOC(=O)c1cccc([N+](=O)[O-])c1 | -3% |
| COc1ccccc1NC(=O)c1ccc(-c2ccccc2[N+](=O)[O-])o1 | 52.9% (active) |

| SMILES | inhibition |
| --- | --- |
| CC(C)Cn1ccc(=O)n(CC(C)C)c1=O | 12% |
| Cc1ccc(OCCN(C)C(=O)CC2C(=O)NCCN2CC(C)(C)C)cc1 (stereo unspecified) | 41.2% |
| COc1cc2cc(C(N)=O)c(N)nc2cc1OC | -0.4% |
| O=C(c1cc(C(=O)c2ccco2)cc(C(=O)c2ccco2)c1)c1ccco1 | 6.2% |
| CCOC(=O)C1=C(C)OC(N)=C(C#N)C1c1ccc(C)o1 (stereo unspecified) | -3.7% |
| CCOC(=O)N1CCN(C(=O)Nc2ccc3nccnc3c2)CC1 | 55.1% (active) |
| C#CCNC(=O)C1=C[C@@H](c2cn(C(C)=O)c3ccccc23)C[C@@H](OCCCCO)O1 | 22.9% |
| O=c1oc2c(CN3CCOCC3)c(O)ccc2c2c1CCC2 | 14.1% |
| COc1ccc(N2CCN(c3nc4ccccn4c(=O)c3C=O)CC2)cc1 | 42.4% |
| C=CCNC(=S)Nc1cccc(N)c1 | 57.6% (active) |
| O=S(=O)(Nc1ccc(N2CCCCC2)cc1)c1ccccc1 | 0.6% |
| O=c1cc(-c2ccccc2)c2ccccc2[nH]1 | 10% |
| O=C(CNC(=S)N(CCCN1CCOCC1)Cc1cccs1)N1CCCCCC1 | 55.1% (active) |
| CCNC(=S)Nc1ccc(Cl)c(C(F)(F)F)c1 | 7.2% |
| CC(=O)N1C(=O)/C(=C2\SC(=S)N(NS(=O)(=O)c3ccc(C)cc3)C2=O)c2ccccc21 | 38.2% |
| Cc1ccc(C(=O)Nc2ccc(C(=O)N/N=C/c3c[nH]c4ccccc34)cc2)cc1 | 11.4% |
| Cc1nn(-c2ccccc2)c2[nH]c(=O)c(CNc3ccc(N4CCOCC4)cc3)cc12 | 55.6% (active) |
| CCOc1cc(NC(=S)Nc2cccc(OC)c2)c(OCC)cc1NC(=O)C1CC1 | 56.8% (active) |
